# Screening results (PubChem)
# ATXN2 expr inh – Primary qHTS for Inhibitors of ATXN expression | HEK-293 ATXN2-luciferase reporter, luminescence, 24 h | Potency, µM (doses to about 57 µM), for the others: at the highest dose activity change, negative = inhibition, most hits filed as inhibitors | actives 0.72% (n = 360,000) | AID 1745845, 2022; also: potency is read from the fitted curve at half-maximal effect; % is scaled to controls: 0 for no effect and ±100 for the full control effect; nearly all actives have a fitted effect of over 55% in size
#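 ATXN2-luciferase reporter cells (luciferase flanked by upstream and downstream ATXN2 gene portions) were treated 24 h at 37 °C with compounds at up to 57 uM. SteadyGlo luminescence gave expression; GF-AFC fluorescence gave viability.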
# PINK1 modulator – A Quantitative High throughput Screen to Identify Chemical Modulators of PINK1 Expression | PINK1 immunofluorescence, high-content cytometry, 24 h | Potency, µM (doses to about 76.6 µM), for inactives: at the top dose activation (PINK1 increase), actives largely listed as activators | actives 0.2% (n = 410,000) | AID 624263, 2012; active = well fitted activation curve with a large enough effect; inconclusive = small, poorly fitted or top-dose-only effect; cell line not stated here; also: potency is read from the fitted curve at half-maximal effect; % of control where 0% means no effect; nearly all actives have a fitted effect of over 65% in size
#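 PINK1 protein, normally rapidly degraded, was detected by immunofluorescence after 24 hour compound treatment of a stable cell line. Titration data (5 concentrations) came from laser-scanning cytometry, with CCCP-treated wells as controls.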
# SW480 rereplic – A quantitative high throughput screen for small molecules that induce DNA re-replication in SW480 colon adenocarcinoma cells; SW480 DNA re-replication, Hoechst DNA content imaging, 48 h; Potency, µM (highest dose often 46.1 µM), inactives show at the top dose re-replication activation, most hits filed as activators; actives 1.8% (n = 340,000); AID 624297, 2012; also: potency is read from the fitted curve at half-maximal effect; % of control where 0% means no effect; nearly all actives have a fitted effect of over 55% in size
#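 250 cells/well; 23 nL cpd via pin tool; 48 hr, 37 C, 5% CO2; Hoechst 40 min; imager read of total nuclear intensity, ex 405/em 500-530 nm.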
# IL1B secr inh – qHTS for Inhibitors of Inflammasome Signaling: IL-1-beta AlphaLISA Primary Screen; activity change, % at 57.5 µM; THP-1 LPS/ATP IL-1B secretion, AlphaLISA, 16 h; hits give low values; actives 4.7% (n = 360,000); in the data active = activity change below about -50%; inconclusive = mostly about -30% to -49%; also: % is scaled to controls: 0 for no effect and ±100 for the full control effect
#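 THP-1 cells pretreated 1 hr with compounds (up to 57.5 uM final), then stimulated with LPS (250 ng/mL final) plus ATP (1.25 mM final); secreted IL-1B measured by AlphaLISA after 16 hr, decreased signal indicating inhibition.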
# ATXN viability – Viability Counterscreen for Primary qHTS for Inhibitors of ATXN expression. S2 cells (HEK-293 line with an ATXN2-luciferase reporter) viability, CellTiter-Fluor protease fluorescence, 24 h. Potency, µM (top dose mostly 56.7 µM), usual class: cytotoxic. actives 0.49% (n = 400,000). AID 651635, 2014; also: potency is read from the fitted curve at half-maximal effect; nearly all actives have a fitted effect of over 40% in size
# MCF10A rereplic – A quantitative high throughput screen for small molecules that induce DNA re-replication in MCF 10a normal breast cells | actives 2.9% (n = 350,000) | MCF 10A DNA re-replication, Hoechst nuclear intensity, 48 h | Potency, µM (titrated, usually from 46.1 µM), inactives show at the top dose activity, positive = re-replication, usual class: activators; also: potency is read from the fitted curve at half-maximal effect; % of control where 0% means no effect; nearly all actives have a fitted effect of over 50% in size
# Numbers without * were called inactive; i = inactive; ? = inconclusive; / = no result given; ! = not active in a repeat; [ ] = remark or other dose. Shown are actives, neighbours in structure and some others; about 7.1% of the full set was active somewhere. Unless noted, calls follow the shape of the dose curve; as a rule, active = well fitted curve in the direction sought with a large enough effect; inconclusive = small, poorly fitted or top-dose-only effect, or another doubt; inactive = no such curve, though single readings can be large; an effect the other way counts as inactive or inconclusive.
SMILES,ATXN2 expr inh,PINK1 modulator,SW480 rereplic,IL1B secr inh,ATXN viability,MCF10A rereplic
Cc1ccc2nc(NC(=O)c3cc(-c4ccco4)nc4ccccc34)sc2c1,-20%,-1%,15%,-6,i,16µM*
O=C(COc1ccc(C(=O)c2ccc(F)cc2)cc1)NCc1ccc(F)cc1,-17%,5%,15µM*,6,i,1.5µM*
COc1ccc(NC(=O)CSc2ncc(-c3ccc(F)cc3)n2Cc2ccco2)cc1,-17%,-2%,3%[9.22 µM],-62*,i,?
Cn1c(-c2ccccc2)cnc1NCc1ccccc1,/,9%,?,-1,i,23%
CN1CCN(c2nc(-c3cccnc3)nc3scc(-c4ccccc4)c23)CC1,4%,0%,?,-52*,/,18µM*
Cc1ccc(Cc2c(-c3ccc(Br)cc3)nc3cc(C)ccn23)cc1,54%,?,/,-8,?,/
O=C1Cc2ccccc2C1=C1C=c2ccccc2=C1,/,1%,/,/,/,/
c1ccc(-c2nc3c4ccccc4ccn3c2CN2CCCCC2)cc1,31%,16%,3%,-71*,?,?
Cn1c(NCCN2CCCC2)nc2cc(-c3ccsc3)sc2c1=O,?,-1%,/,-63*,i,/
Cc1c(Cl)ccc2c(C(=O)NCCN3CCCCC3)cc(-c3ccccn3)nc12,-4%,-1%,?,-97*,?,?
O=C(NCCc1csc(-c2ccc(Cl)cc2)n1)c1ccco1,14µM*!,0%,-13%,-23,i,17%
O=C1C(NS(=O)(=O)c2ccc(Br)cc2)=C(N2CCCCC2)C(=O)c2ccccc21,/,4%,-2%,-21,?,1%
CN(c1nnc(NC(=O)Nc2ccc(Br)cc2)s1)C1CCCCC1,/,-1%,/,/,/,/
CCCCCCCCCCC[N+](C)(C)CC/C=C1/c2ccccc2Sc2ccc(Cl)cc21,/,-1%,-1%,-67*,11µM*,19%
COc1ccc(NS(=O)(=O)c2cccc3nonc23)c(OC)c1,-2%,-2%,0.52µM*,-3,i,-6%
NC(C(=O)O)C(O)c1ccc(O)c(O)c1 (configuration not stated),/,/,-6%,/,/,8%
Cc1ccc(S(=O)(=O)NCCCNS(=O)(=O)c2ccccc2)cc1,/,0%,5%,17,i,0%
O=C(c1ccc2c3c(cccc13)CC2)C1CCCN(C(=O)c2cccnc2)C1 (configuration not stated),/,2%,-1%,1,i,6%
Cc1c(-c2ccccc2)n(-c2ccc(Cl)cc2)c2nc3c(c(=O)n(C)c(=O)n3C)n12,6%,0%,/,/,i,/
CCCOc1cccc(C(=O)Nc2ccc(CN3CCOCC3)cc2)c1,-15%,0%,28%,-53*,i,21µM*
CN(CC/C=C1/c2ccccc2CSc2ccccc21)CCCO,-10%,1%,?,-58*,i,13%
CCN1/C(=C/C=C/C=C/C=C/c2sc3ccccc3[n+]2CC)Sc2ccccc21,?,?,8%,?,?,?
COc1ccc(N2CC(C(=O)Nc3ccccc3N3CCCC3)CC2=O)c(OC)c1 (configuration not stated),-3%,?,21µM*,17,i,?
Cc1cc2c3c(c1C)C1(C(=O)N3C(C)(C)CC2C)C(C#N)=C(N)Oc2cc(O)ccc21 (configuration not stated),?,-5%[38.3 µM],9%,-62*,22µM*,13%
O=C(Nc1cccnc1)c1ccc(COc2ccccc2Br)cc1,/,8%,?,-67*,?,6%
SMILES,ATXN2 expr inh,PINK1 modulator,SW480 rereplic,IL1B secr inh,ATXN viability,MCF10A rereplic
O=C(c1cc2c(Cl)nc3ccccc3c2s1)N1CCCCC1,26%,10%,/,/,i,/
O=C(NCC1CCC2(CCN(Cc3cccc(-c4ccco4)c3)CC2)O1)c1ccccc1 (configuration not stated),/,0%,/,/,?,/
CC(C)Oc1ccc(CNC(=O)c2sc3ncccc3c2-n2cccc2)cc1,-22%,1%,/,/,?,/
O=S(=O)(/N=C(\Sc1ccccc1)c1ccccc1)c1ccc(Cl)cc1,-5%,12%[38.3 µM],9%,-53*,i,-5%
Cc1ccc(CN2CC(C(=O)Nc3nc(C)cs3)CC2=O)cc1 (configuration not stated),/,1%,/,7,i,/
S=C(NCCSCc1ccc(Cl)cc1Cl)Nc1ccccc1,-10%,-1%,8%,-15,i,?
COc1ccc(C(C(=O)NC(C)(C)C)N(CCc2ccccc2)C(=O)CCC(=O)Nc2cc(C)on2)cc1 (configuration not stated),-5%,-2%,4%,-57*,i,4%
COc1cccc(-n2c(-c3ccccc3F)nc3c(cnn3-c3ccc(C)cc3)c2=O)c1,2%,3%,/,/,i,/
CCOc1ccc(-c2nn3c(-c4cc(-c5ccccc5)n[nH]4)nnc3s2)cc1,/,7%,/,/,/,/
Cn1cc([C@@H]2C[C@H]3CN(Cc4cccc(Cl)c4)C(=O)[C@]34CCCN24)c(-c2ccccc2)n1,?,-1%,-132%,-80*,?,?
Cc1cccc(Nc2cc(C)c3c(O)cccc3n2)c1C,2%,10%,21µM*,-101*,?,?
COc1ccc2c(c1)nc(N)n2Cc1ccccc1,-7%,0%,4%,-98*,i,27%
COC(=O)c1cccc(NC(=O)CCNC(=O)c2ccco2)c1,-16%,0%,-1%,-101*,i,1%
CC1CCN(Cc2c(C(=O)N/N=C/c3cc(Cl)ccc3O)nnn2-c2nonc2N)CC1,2.2µM*,1%,5%,103,i,-18%
Nc1nc(-c2ccccn2)nc(N)c1Cc1ccccc1F,?,-2%,8%,15,i,?
